From article PMC4336329 (PLoS ONE, 2015)
Screen size: about 310,000 compounds; about 14,000 (4.5%) showed an effect of 50% or more. The effect is printed as a negative number. Shown is part of a subset that was picked to be rich in strong results.

target: human ether-à-go-go-related gene (hERG) potassium channel (human, UniProt Q12809); assay: primary screen, population patch clamp on CHO cells stably expressing hERG; higher = less effect of the substance
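Note: peak tail current of the secondary pulse compared with the same well before compound.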

human ether-à-go-go-related gene (hERG) potassium channel, sequence (Q12809 whole entry, looked up): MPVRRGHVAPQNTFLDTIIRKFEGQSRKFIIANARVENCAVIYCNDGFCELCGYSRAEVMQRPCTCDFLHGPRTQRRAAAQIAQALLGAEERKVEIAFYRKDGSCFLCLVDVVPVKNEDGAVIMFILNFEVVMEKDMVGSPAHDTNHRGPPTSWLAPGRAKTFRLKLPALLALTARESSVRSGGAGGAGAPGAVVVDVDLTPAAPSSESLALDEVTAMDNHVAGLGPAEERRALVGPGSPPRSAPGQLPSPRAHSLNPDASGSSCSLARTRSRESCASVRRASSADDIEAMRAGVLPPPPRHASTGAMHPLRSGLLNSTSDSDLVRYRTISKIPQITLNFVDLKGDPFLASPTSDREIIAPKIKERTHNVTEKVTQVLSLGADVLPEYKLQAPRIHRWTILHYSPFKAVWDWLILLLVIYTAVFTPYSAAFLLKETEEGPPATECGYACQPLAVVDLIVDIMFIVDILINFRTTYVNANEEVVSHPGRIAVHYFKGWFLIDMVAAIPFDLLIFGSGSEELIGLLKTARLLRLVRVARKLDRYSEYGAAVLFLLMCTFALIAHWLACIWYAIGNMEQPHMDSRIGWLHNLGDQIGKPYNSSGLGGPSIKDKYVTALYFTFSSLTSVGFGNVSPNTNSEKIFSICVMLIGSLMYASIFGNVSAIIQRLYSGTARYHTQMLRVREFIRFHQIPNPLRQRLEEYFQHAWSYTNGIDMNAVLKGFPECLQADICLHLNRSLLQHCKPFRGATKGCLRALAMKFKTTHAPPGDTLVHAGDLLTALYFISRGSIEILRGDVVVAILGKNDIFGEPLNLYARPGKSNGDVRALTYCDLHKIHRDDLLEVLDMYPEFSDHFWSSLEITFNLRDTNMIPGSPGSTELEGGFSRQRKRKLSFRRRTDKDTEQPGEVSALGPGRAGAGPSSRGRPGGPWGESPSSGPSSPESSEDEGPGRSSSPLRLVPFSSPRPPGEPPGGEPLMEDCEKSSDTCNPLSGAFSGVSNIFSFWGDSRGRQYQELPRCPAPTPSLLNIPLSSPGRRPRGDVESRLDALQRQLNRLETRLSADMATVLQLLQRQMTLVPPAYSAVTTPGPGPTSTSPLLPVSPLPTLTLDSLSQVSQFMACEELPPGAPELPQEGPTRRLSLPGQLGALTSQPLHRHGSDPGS

`O=C(COC(=O)C(Cc1ccccc1)NC(=O)c1ccccc1)c1ccccc1` (stereo not shown) was tested. Which “hERG current change (%, negative = inhibition) at 10uM” value did it give?
The value was -1.84%.

With `COC(=O)c1ccccc1NC(=O)NC1CCCCC1` as the molecule, how does the “hERG current change (%, negative = inhibition) at 10uM” value read?
Its value is 5.86%.

`OCCC1CN(C/C(Cl)=C/c2ccccc2)CCN1C1CCCC1` (stereo not shown) was tested. Which “hERG current change (%, negative = inhibition) at 10uM” value did it give?
Its value is -77.4%.

Which “hERG current change (%, negative = inhibition) at 10uM” value does the source give for `CC1(C)CCC(=O)C=C1Nc1ccc(F)c(Cl)c1` here?
Its value is 7.56%.

How did the “hERG current change (%, negative = inhibition) at 10uM” value turn out when `COc1ccccc1N1CCN(c2cc(C)nc3nc(C)nn23)CC1` was run?
The value was -57.6%.

With `CCCCCCn1c(N2CCN(c3ccccc3)CC2)nc2c1c(=O)[nH]c(=O)n2C` as the molecule, how does the “hERG current change (%, negative = inhibition) at 10uM” value read?
Its value is -32.6%.

For `C[Se]C[C@@H](N)C(=O)O.Cl`, which “hERG current change (%, negative = inhibition) at 10uM” value is on record?
The value was 12.3%.

How did the “hERG current change (%, negative = inhibition) at 10uM” value turn out when `CCc1ccc(-c2nc(CN3CCC(C(=O)NCCc4ccc(OC)c(OC)c4)CC3)c(C)o2)cc1` was run?
The value was -76.2%.

Which “hERG current change (%, negative = inhibition) at 10uM” value does the source give for `COc1ccc(OC)c(NC(=O)C2CCN(c3cc(-c4ccccc4)nc4ncnn34)CC2)c1` here?
Its value is -10.8%.

For `Cc1ccc(CN2CCN(CCCc3ccccc3)CC2CCO)cc1` (stereo not shown), which “hERG current change (%, negative = inhibition) at 10uM” value is on record?
Its value is -76.4%.

With `Cc1ccc(NC(=O)N2CCC(NC(=O)C(C)(C)C)CC2)cc1` as the molecule, how does the “hERG current change (%, negative = inhibition) at 10uM” value read?
Its value is 10.1%.

How did the “hERG current change (%, negative = inhibition) at 10uM” value turn out when `Nc1nc2ccc(NC(=O)c3ccco3)cc2s1` was run?
The value was 11.7%.

For `CCOC(=O)c1ccc(S(=O)(=O)NNC(=O)COc2ccccc2C)cc1`, which “hERG current change (%, negative = inhibition) at 10uM” value is on record?
The value was 27.5%.

For `CCN1CCc2c(sc(NC(=O)c3ccc(S(=O)(=O)N4CCOCC4)cc3)c2C(N)=O)C1`, which “hERG current change (%, negative = inhibition) at 10uM” value is on record?
The value was -21.9%.

How did the “hERG current change (%, negative = inhibition) at 10uM” value turn out when `Cc1csc(SCC(=O)Nc2nnc(C)s2)n1` was run?
Its value is 15%.

Which “hERG current change (%, negative = inhibition) at 10uM” value does the source give for `O=C(NCCc1ccccc1)c1ccc(S(=O)(=O)N2CCCC2)cc1` here?
The value was -5.37%.

For `COc1ccc(-c2nnc(N3CCOCC3)c3ccccc23)cc1`, which “hERG current change (%, negative = inhibition) at 10uM” value is on record?
The value was -2.78%.

`Cc1nc2cc(CO)ccc2s1` was tested. Which “hERG current change (%, negative = inhibition) at 10uM” value did it give?
Its value is 9.23%.

For `CC(C)C1N=C2c3ccccc3N=C(SCc3cc(=O)n4cc(Cl)ccc4n3)N2C1=O` (stereo not shown), which “hERG current change (%, negative = inhibition) at 10uM” value is on record?
Its value is -67%.

With `CC(C)c1ccc(N2C=Nc3ccc(C(C)C)cc3C2)cc1` as the molecule, how does the “hERG current change (%, negative = inhibition) at 10uM” value read?
Its value is -9.45%.

`CCOc1nc(N2CCCCC2)nc(-n2cc(-c3ccccc3)nn2)n1` was tested. Which “hERG current change (%, negative = inhibition) at 10uM” value did it give?
Its value is 8.93%.

`COc1ccc(N(CC(=O)Nc2ccc3c(c2)OCCO3)S(=O)(=O)c2c(C)noc2C)cc1` was tested. Which “hERG current change (%, negative = inhibition) at 10uM” value did it give?
Its value is -6.74%.

`CCN1/C(=C/C(C)=C/c2sc3ccccc3[n+]2CC)Sc2ccccc21.[I-]` was tested. Which “hERG current change (%, negative = inhibition) at 10uM” value did it give?
The value was -78.8%.

With `Cc1cc(C)nc(N/C(=N\S(=O)(=O)Cc2ccccc2)Nc2cccc(Cl)c2C)n1` as the molecule, how does the “hERG current change (%, negative = inhibition) at 10uM” value read?
Its value is -3.72%.

With `Cc1ccc2oc(C(=O)N3CCN(c4cccc(C)n4)CC3)c(C)c2c1` as the molecule, how does the “hERG current change (%, negative = inhibition) at 10uM” value read?
The value was 8.84%.
